# Laboratory results taken from the supplement of paper PMC3545927.
# Some of the results follow. The true hit rate is not given.
# Biological target: furin, P09958
# Experiment: furin cleavage Z-score vs untreated control; higher = more cleavage, active = 3.5 or more, inactive = 1 or less, 8 variable residues between constant flanks
# Procedure, shortened: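 Furin cleavage was scored on 8-mer peptides joined to a cDNA oligonucleotide and bound to magnetic beads at the N-terminus. Digestion with purified furin (1:10 enzyme:substrate, 0.01 ml, 50 mM HEPES pH 7.5, CaCl2, NaCl) lasted 7.5, 15 or 30 min. Freed DNA was tagged with adapters by PCR, sequenced and counted; the cleavage Z-score is the lowess-adjusted log count versus furin-free reactions, scaled by median absolute deviation.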
# Sequence of furin, P09958 (P09958 whole entry): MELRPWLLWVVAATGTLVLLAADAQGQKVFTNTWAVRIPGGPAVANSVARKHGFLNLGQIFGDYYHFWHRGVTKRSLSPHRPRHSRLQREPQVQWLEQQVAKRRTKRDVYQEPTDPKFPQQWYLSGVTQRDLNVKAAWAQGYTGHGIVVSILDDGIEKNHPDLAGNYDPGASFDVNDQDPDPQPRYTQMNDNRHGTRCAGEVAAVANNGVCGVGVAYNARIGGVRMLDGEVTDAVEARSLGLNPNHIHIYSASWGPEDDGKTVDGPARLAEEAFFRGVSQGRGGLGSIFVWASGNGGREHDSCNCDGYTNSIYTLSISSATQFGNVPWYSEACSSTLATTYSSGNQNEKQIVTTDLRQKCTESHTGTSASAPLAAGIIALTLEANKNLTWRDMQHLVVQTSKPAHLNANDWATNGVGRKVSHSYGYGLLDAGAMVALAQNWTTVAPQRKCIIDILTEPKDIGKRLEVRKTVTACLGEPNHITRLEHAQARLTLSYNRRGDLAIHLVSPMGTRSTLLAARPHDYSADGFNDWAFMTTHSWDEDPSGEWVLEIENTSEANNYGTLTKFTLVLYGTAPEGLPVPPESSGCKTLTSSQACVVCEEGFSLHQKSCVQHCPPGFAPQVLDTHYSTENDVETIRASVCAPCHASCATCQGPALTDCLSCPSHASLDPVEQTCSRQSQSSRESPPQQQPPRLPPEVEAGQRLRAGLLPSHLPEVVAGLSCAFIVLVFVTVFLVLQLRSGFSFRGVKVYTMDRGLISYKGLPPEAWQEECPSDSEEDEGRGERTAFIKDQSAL
Sequence,furin cleavage Z-score (7.5 min),furin cleavage Z-score (15 min),furin cleavage Z-score (30 min)
CAAIKWEYVVAGNASASA [HC517],-0.197 (inactive),-3.37 (inactive),-0.457 (inactive)
CAVGQLFTFSAGNASASA [HC304],0.324 (inactive),-1.01 (inactive),-1.31 (inactive)
CAVGGVLAALAGNASASA [HC992],-0.486 (inactive),-0.617 (inactive),-1.61 (inactive)
CAVTGGSAGHAGNASASA [HC354],0.0621 (inactive),-1.5 (inactive),-0.849 (inactive)
CAVMHRVARHAGNASASA [FS-1431],10.4 (active),9.27 (active),9.21 (active)
CADVSRNARHAGNASASA [FS-1625],3.37,3.82 (active),3.7 (active)
CAVGQRQARHAGNASASA [FS-965],4.69 (active),5.78 (active),5.69 (active)
CAVSFRVGLHAGNASASA [HC1233],-0.575 (inactive),0.122 (inactive),1
CAEVVTSTWHAGNASASA [HC2255],1.36,-3.35 (inactive),0.0251 (inactive)
CAVVHCSMSYAGNASASA [HC2035],-0.95 (inactive),-0.538 (inactive),-0.331 (inactive)
CAVVHRFARHAGNASASA [FS-107],10.1 (active),9.64 (active),8.96 (active)
CAVVTSTWVLAGNASASA [HC988],-0.433 (inactive),-1.05 (inactive),-0.901 (inactive)
CATWGADTAAAGNASASA [HC653],-1.68 (inactive),-0.657 (inactive),0.025 (inactive)
CATINYTIFKAGNASASA [HC471],-0.464 (inactive),-1.13 (inactive),-1.75 (inactive)
CAKIMSGEVPAGNASASA [HC1094],0.645 (inactive),-1.21 (inactive),-1.34 (inactive)
CACVREGNASAGNASASA [HC275],-1.21 (inactive),-1.14 (inactive),-0.496 (inactive)

Sequence,furin cleavage Z-score (7.5 min),furin cleavage Z-score (15 min),furin cleavage Z-score (30 min)
CAPCERKGRSAGNASASA [FS-1379],5.38 (active),8.32 (active),6.45 (active)
CATGRGKPGIAGNASASA [HC906],-0.769 (inactive),0.329 (inactive),1.63
CATGRRKGRSAGNASASA [FS-1290],10.3 (active),12.1 (active),8.69 (active)
CAYCFTPSPVAGNASASA [HC414],-0.826 (inactive),-2.21 (inactive),-2.26 (inactive)
CAYTPCSAHLAGNASASA [HC2469],-1.25 (inactive),-1.32 (inactive),-1.27 (inactive)
CALMTHFFSVAGNASASA [HC1583],-2.19 (inactive),-1.38 (inactive),-1.85 (inactive)
CARKKRLEEQAGNASASA [FS-1857],-0.193 (inactive),1.1,0.0714 (inactive)
CARKMRDDERAGNASASA [FS-1904],0.00727 (inactive),-0.39 (inactive),-1.4 (inactive)
CARKKRFAKQAGNASASA [FS-2692],5.98 (active),8.51 (active),8.88 (active)
CARKKRAAGQAGNASASA [FS-1727],10.8 (active),11.8 (active),8.92 (active)
CASEMEECSQAGNASASA [HC1797],1.23,-0.566 (inactive),0.242 (inactive)
CATPIAAAGQAGNASASA [HC1639],-1.29 (inactive),-1.26 (inactive),-1.59 (inactive)
CARKKRWAERAGNASASA [FS-3257],8.39 (active),10.8 (active),10.8 (active)
CALEMEECSQAGNASASA [HC1785],0.133 (inactive),0.777 (inactive),-0.27 (inactive)
CADEMEECSQAGNASASA [HC1791],6.21 (active),-2.13 (inactive),-5.81 (inactive)
